Values joined by “and” are separate entries in the source; they are usually repeats but may differ in a detail not shown here. Equal entries are not always repeated. Inconclusive results are not listed. A call without a number means that no potency is given here. Active and inactive are the calls of the source. Calls come from the whole dose curve; as a rule, active = well fitted cell-killing curve with a large enough effect; inconclusive = small, poorly fitted or top-dose-only effect; inactive = no such curve, though single readings can be large or run the other way.
Assay: qHTS of pediatric cancer cell lines to identify multiple opportunities for drug repurposing: Primary screen for SJ-GBM2 cells (AID 1347091)
Details: SJ-GBM2 viability, CellTiter-Glo luminescence, 48 h; series mostly up to 46 µM
Source text: Drug repurposing or repositioning has been offered as a strategy for drug development in oncology programs. This approach has special potential for childhood cancers and other rare or orphan diseases, where the expected return on new drug development has been a disincentive to pharmaceuticals.
In this project we exploit the poly-pharmacology of drugs to discover new indications via phenotypic screening of a panel of 19 well-characterized cell lines derived from solid tumors seen in children and adolescents. The goal is to identify approved drugs with previously unrecognized anticancer properties that has the potential to reveal new mechanisms and biological processes involved in carcinogenesis or drug resistance. We employed a titration-based paradigm (quantitative high-throughput screening or qHTS), where all compounds were tested at multiple concentrations for their effect on cell viability. Concentration-response curves (CRCs) were derived directly from the primary screen, and both potency and efficacy values were used to identify compounds with robust bioactivity profiles. We screened the NIH Chemical Genomics Center (NCGC) Pharmaceutical Collection (NPC) and Mechanism Interrogation Plate (MIPE) small molecule collections of approved and investigational compounds against these cell lines; and measured metabolically active cells after 48 hours of compound treatment as a proxy for cell viability.
Assay Submitter: Nathalia J. Martinez, National Center for Advancing Translational Sciences, National Institutes of Health, Rockville, MD, USA; email: natalia.martinez@nih.gov
[1] Shen, M et al. Quantitative high-throughput phenotypic screening of pediatric cancer cell lines identifies multiple opportunities for drug repurposing. Oncotarget 2017 Dec 19;9(4):4758-4772. PMID 29435139.
The cells were obtained from University of North Carolina (UNC), Pediatric Preclinical Testing Program (PPT), and Coriell Institute (CI).
qHTS cell viability assay:
Cells were assayed in growth media at a density of 500-1,000 cells/well. Five microliters of cells were dispensed into 1,536-well, white, solid-bottom, TC-treated plates (Greiner Bio One) using a multidrop dispenser and incubated at 37 degrees C, 5% CO2, under a humidified atmosphere for 5 hours. Twenty-three nanoliters of compounds and controls (neutral control DMSO or positive control bortezomib at final concentration of 2.3 µM) were subsequently transferred by Kalypsys pintool. For primary screens, the MIPE collection was tested at 11-point dilutions (final concentrations range from 0.78 nM to 46 µM) and the NPC collection at 8-point dilutions (final concentrations range from 0.59 nM to 46 µM). Compounds tested in follow-up screens were assayed at 11-point dilutions. Cells were incubated for 48 hours, followed by addition of 3 uL of CellTiter-Glo (Promega). After a 15 min incubation at room temperature, samples were analyzed for luminescence intensity using a ViewLux High-throughput CCD imager equipped with clear filters.
Potency is the fitted concentration of half-maximal effect.

Compound	Potency
NS(=O)(=O)c1cc(C(=O)O)c(NCc2ccco2)cc1Cl	inactive
N[C@@H](Cc1cc(I)c(Oc2cc(I)c(O)c(I)c2)c(I)c1)C(=O)O	inactive
O=C(OC1C[C@H]2CC[C@@H](C1)[N+]21CCCC1)C(O)(c1ccccc1)c1ccccc1 (stereo not given in full)	inactive
CN(c1nccc(=O)[nH]1)C1CCN(c2nc3ccccc3n2Cc2ccc(F)cc2)CC1	inactive
CS(=O)(=O)OCCCCOS(C)(=O)=O	inactive
CN(C)c1ccc(O)c2c1C[C@H]1C[C@H]3[C@H](N(C)C)C(=O)C(C(N)=O)=C(O)[C@@]3(O)C(=O)C1=C2O	inactive
N=C(N)c1ccc2cc(OC(=O)c3ccc(N=C(N)N)cc3)ccc2c1	inactive
CCOC(=O)C1=C[C@@H](OC(CC)CC)[C@H](NC(C)=O)[C@@H](N)C1	inactive
O=C1c2ccccc2-c2n[nH]c3cccc1c23	inactive
CC(C)Oc1ccc2c(=O)c(-c3ccccc3)coc2c1	inactive
CN(C)[C@@H](CCOc1cccc2ccccc12)c1ccccc1	inactive
Cc1nccn1CC1CCc2c(c3ccccc3n2C)C1=O (stereo not given)	inactive
Nc1nc(Cl)nc2c1ncn2[C@H]1C[C@H](O)[C@@H](CO)O1	7.43 µM (active)
CCCc1cc(=O)[nH]c(=S)[nH]1	inactive
Nc1ncn([C@H]2C[C@H](O)[C@@H](CO)O2)c(=O)n1	inactive
CC1=C(C(=O)O)N2C(=O)[C@@H](NC(=O)[C@H](N)C3=CCC=CC3)[C@H]2SC1	inactive
Cc1cc(=O)c2c(O)c3c(O)cc(=O)c4c3c3c(cc(O)c1c23)C(C)(C)C=4O	0.332 µM (active)
CCCS(=O)c1ccc2nc(NC(=O)OC)[nH]c2c1 (stereo not given)	21.1 µM (active) and 18.7 µM (active)
O=c1ccc2ccc(O)c(O)c2o1	inactive
O=C(O)c1cc(=O)c2c(OCC(O)COc3cccc4oc(C(=O)O)cc(=O)c34)cccc2o1	inactive

Compound	Potency
O=C(NOCC1CC1)c1ccc(F)c(F)c1Nc1ccc(I)cc1Cl	9.35 µM (active)
Cc1nc2n(c(=O)c1CCN1CCC(c3noc4cc(F)ccc34)CC1)CCCC2	inactive
CNC[C@@H](O)[C@@H](O)[C@H](O)[C@H](O)CO	inactive
Nc1ccc(S(N)(=O)=O)cc1	inactive
NC(=O)Cc1cccc(C(=O)c2ccccc2)c1N	inactive
CCCOc1ccc2nc(NC(=O)OC)[nH]c2c1	0.001 µM (active)
CC1(C)C(=O)N(CCN2CCC(C(=O)c3ccc(F)cc3)CC2)c2ccccc21	inactive
C[C@H](Cn1cnc2c(N)ncnc21)OCP(=O)(O)O	inactive
CC(S)C(=O)NCC(=O)O (stereo not given)	inactive
COC(=O)N[C@H](C(=O)N[C@@H](Cc1ccccc1)[C@@H](O)CN(Cc1ccc(-c2ccccn2)cc1)NC(=O)[C@@H](NC(=O)OC)C(C)(C)C)C(C)(C)C	inactive
COc1c(O)cc2c(c1O)[C@@H]1O[C@H](CO)[C@@H](O)[C@H](O)[C@H]1OC2=O	inactive
CC(=O)NC[C@H]1CN(c2ccc(N3CCOCC3)c(F)c2)C(=O)O1	inactive
Cc1cc(=O)oc2cc(O)ccc12	inactive
CC[C@]1(O)C[C@H]2CN(CCc3c([nH]c4ccccc34)[C@@](C(=O)OC)(c3cc4c(cc3OC)N(C=O)[C@H]3[C@@](O)(C(=O)OC)[C@H](OC(C)=O)[C@]5(CC)C=CCN6CC[C@]43[C@@H]65)C2)C1	1 nM (active) and 84.1 nM (active)
Cc1ccc(C)c(OCCCC(C)(C)C(=O)O)c1	inactive
CC1Cc2ccccc2N1NC(=O)c1ccc(Cl)c(S(N)(=O)=O)c1 (stereo not given)	inactive
O=C(c1ccccc1)c1ccc2n1CCC2C(=O)O (stereo not given)	inactive
O=c1c(O)c(-c2ccc(O)cc2O)oc2cc(O)cc(O)c12	inactive
Nc1nc(N)c(N=O)c(OCC2CCCCC2)n1	9.35 µM (active)
O=C(O)CCNC(=O)c1ccc(N=Nc2ccc(O)c(C(=O)O)c2)cc1	inactive

Reference: PubChem BioAssay (NCATS)
